# Assay results as given in the supplement of paper PMC8728848.
# Shown is part of a subset that was picked to be rich in the strongest signals.
# B1: CwpV (Clostridium difficile), B6EFG6 (protein)
# chain: MKIPKKIAAMLTVTMIAGSSTAGIASAQTVATNLTGQERYETAVKISQDGWKNADEVVIVNDSSIADALSATPFAKAKNAPILLTSKDKLNDKTKAEIQRLKAKKVYLIGGTSVLSTNIEKEIKDLKISFERISGAERYQTSLELAKKLDAISDVKKIAVVNGEKGLADAVSVGAPAAQNNMPVILADSKNGTAVADKFIKDAGITQSYVVGGESSISEAVKNKLPNSTRLGGTDRNDTNAKVIKEFYKKTDLKNAYVTKDGMNKQDQLIDALAVGVLGAKNQSPVVLVGKNLSASQKSLVNSKSFDKITKVGGNGNETAFNEMKSLQEVKTVEAKTISELKSAIDKATANDVINFKPTSEVKEAFTIQTDKAVTVNLNGTYTKTVTINMPNGDVNNYAKVDDVVIDDVKDGTFVNYGKITNLKVNDKNGAKIENNSKGEIGSLTVASGASQVKVTNGGKITTVTNNSKGTTIDNKGTISSVKGDNSPTISGNSPSSNSSGGSSSSGGSSGGSSGGSSSSKVGQIKFSATDKQIKMASGDKTVDPSDNTYILKLTNGTVKDGDVKANVKVAGLPSGLDYTAVGNRSANTITITVSGTTSQSIQNDLNNVSVLVKAGAVSGTGATDSIANTTFEIKKYVAAPAVGQLTFDATDKQIKMASGDKTVDPSDDTYVLTLTKGTAKDGDIKANVEVTGLPSGLDYTAEGDSSANTITIPVSGTASPAVQTDLDNVSVLVKAGAVSETTATDSAANATFEVKKYVAPAVGQLTFDATDKQIKMASGDKTVDPSDDTYVLTLTKGTAKDGDIKANVEVTGLPSGLDYTAEGDSSANTITITVSGTASQAVQTDLDNVSVLVKAGAVSETTATDSAANATFEVKKYVAPAIGQLTFDATDKQIKMASGDKTVDPSDDTYVLTLTKGTAKDGDIKANVEVTGLPSGLDYTAEGDSSANTITITVSGTASQAVQTDLDNVSVLVKAGAVSETTATDSAANATFEVKKHASDPISTIGKISSGLSSLFNILK
# Columns and labels:
# Assay in all cases: glycan array binding signal (z-score within array); higher = stronger binding
# Conditions in all cases: glycan notation: IUPAC condensed, linker removed
# [1] = target: Fuc(a1-2)Gal(b1-3)GalNAc(b1-3)Gal(a1-4)Gal(b1-4)Glc
# Procedure, shortened: (§1)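 The binding signal is a Z-score computed within each array and averaged over linkers. Arrays of the same protein sequence at different concentrations or buffers were also averaged together. Data originate from 3228 arrays in the Consortium for Functional Glycomics database, kept only where the protein sequence was available.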
# [2] = target: Fuc(a1-2)Gal(b1-3)[Fuc(a1-4)]GlcNAc(b1-3)[Gal(b1-4)GlcNAc(b1-6)]Gal(b1-4)Glc
# Procedure, shortened: as §1
# [3] = target: Fuc(a1-2)Gal(b1-4)[Fuc(a1-3)]GlcNAc(b1-3)GalNAc
# Procedure, shortened: as §1
# [4] = target: Fuc(a1-2)[GalNAc(a1-3)]Gal(b1-4)GlcNAc(b1-2)Man(a1-3)[Fuc(a1-2)[GalNAc(a1-3)]Gal(b1-4)GlcNAc(b1-2)Man(a1-6)]Man(b1-4)GlcNAc(b1-4)GlcNAc
# Procedure, shortened: as §1
# [5] = target: Fuc(a1-2)[GalNAc(b1-3)]Gal
# Procedure, shortened: as §1
# [6] = target: Fuc(a1-3)[Gal(b1-4)]GlcNAc(b1-2)Man(a1-3)[Fuc(a1-3)[Gal(b1-4)]GlcNAc(b1-2)Man(a1-6)]Man(b1-4)GlcNAc(b1-4)GlcNAc
# Procedure, shortened: as §1
# [7] = target: Fuc(a1-3)[Gal(b1-4)]GlcNAc(b1-3)GalNAc
# Procedure, shortened: as §1
# [8] = target: Gal(a1-3)Gal(b1-3)GlcNAc(b1-2)Man(a1-3)[Gal(a1-3)Gal(b1-3)GlcNAc(b1-2)Man(a1-6)]Man(b1-4)GlcNAc(b1-4)GlcNAc
# Procedure, shortened: as §1
# [9] = target: Gal(a1-3)Gal(b1-3)[Fuc(a1-4)]GlcNAc(b1-2)Man(a1-3)[Gal(a1-3)Gal(b1-3)[Fuc(a1-4)]GlcNAc(b1-2)Man(a1-6)]Man(b1-4)GlcNAc(b1-4)GlcNAc
# Procedure, shortened: as §1
# Gal(a1-4)Gal(b1-4)GlcNAc = target: Gal(a1-4)Gal(b1-4)GlcNAc
# Procedure, shortened: as §1
# [10] = target: Gal(a1-4)Gal(b1-4)GlcNAc(b1-2)Man(a1-3)[Gal(a1-4)Gal(b1-4)GlcNAc(b1-2)Man(a1-6)]Man(b1-4)GlcNAc(b1-4)GlcNAc
# Procedure, shortened: as §1
# [11] = target: Gal(a1-4)Gal(b1-4)GlcNAc(b1-3)Gal(b1-4)Glc
# Procedure, shortened: as §1
# Gal(b1-3)Gal(b1-4)GlcNAc = target: Gal(b1-3)Gal(b1-4)GlcNAc
# Procedure, shortened: as §1
# [12] = target: Gal(b1-3)GlcNAc(b1-3)Gal(b1-3)GlcNAc
# Procedure, shortened: as §1
# [13] = target: Gal(b1-3)GlcNAc(b1-3)Gal(b1-4)GlcNAc
# Procedure, shortened: as §1
# [14] = target: Gal(b1-3)[Neu5Ac(a2-6)]GalNAc
# Procedure, shortened: as §1
# [15] = target: Gal(b1-4)GlcNAc(b1-2)Man(a1-3)[Man(a1-6)]Man(b1-4)GlcNAc(b1-4)GlcNAc
# Procedure, shortened: as §1
# [16] = target: Gal(b1-4)GlcNAc(b1-3)[Gal(b1-4)GlcNAc(b1-6)]GalNAc
# Procedure, shortened: as §1
# Gal3S(b1-4)Glc = target: Gal3S(b1-4)Glc
# Procedure, shortened: as §1
# [17] = target: GalNAc(b1-3)Gal(a1-4)Gal(b1-4)GlcNAc(b1-3)Gal(b1-4)Glc
# Procedure, shortened: as §1
# [18] = target: GalNAc(b1-3)Gal(a1-6)Gal(b1-4)Glc
# Procedure, shortened: as §1
# GlcA(b1-3)GlcNAc = target: GlcA(b1-3)GlcNAc
# Procedure, shortened: as §1
# [19] = target: GlcNAc(a1-4)Gal(b1-4)GlcNAc
# Procedure, shortened: as §1
# [20] = target: GlcNAc(a1-4)Gal(b1-4)GlcNAc(b1-3)Gal(b1-4)[Fuc(a1-3)]GlcNAc(b1-3)Gal(b1-4)[Fuc(a1-3)]GlcNAc
# Procedure, shortened: as §1
# [21] = target: GlcNAc(b1-2)Man(a1-3)[GlcNAc(b1-2)Man(a1-6)]Man(b1-4)GlcNAc(b1-4)GlcNAc
# Procedure, shortened: as §1
# [22] = target: GlcNAc(b1-2)[GlcNAc(b1-4)]Man(a1-3)[GlcNAc(b1-4)][GlcNAc(b1-2)Man(a1-6)]Man(b1-4)GlcNAc(b1-4)GlcNAc
# Procedure, shortened: as §1
# [23] = target: GlcNAc(b1-3)Gal(b1-3)GalNAc
# Procedure, shortened: as §1
# GlcNAc(b1-3)Gal(b1-4)Glc = target: GlcNAc(b1-3)Gal(b1-4)Glc
# Procedure, shortened: as §1
# GlcNAc(b1-3)GalNAc = target: GlcNAc(b1-3)GalNAc
# Procedure, shortened: as §1
# [24] = target: GlcNAc(b1-4)GlcNAc(b1-4)GlcNAc(b1-4)GlcNAc(b1-4)GlcNAc(b1-4)GlcNAc
# Procedure, shortened: as §1
# [25] = target: GlcNAc(b1-4)[GlcNAc(b1-6)]GalNAc
# Procedure, shortened: as §1
# [26] = target: Neu5Ac(a2-3)Gal(b1-3)GalNAc(b1-3)Gal(a1-4)Gal(b1-4)Glc
# Procedure, shortened: as §1
# [27] = target: Neu5Ac(a2-3)Gal(b1-3)GalNAc(b1-4)[Neu5Ac(a2-3)]Gal(b1-4)Glc
# Procedure, shortened: as §1
# [28] = target: Neu5Ac(a2-3)Gal(b1-3)GlcNAc(b1-3)Gal(b1-3)GlcNAc
# Procedure, shortened: as §1
# [29] = target: Neu5Ac(a2-3)Gal(b1-3)[Fuc(a1-4)]GlcNAc(b1-3)Gal(b1-3)[Fuc(a1-4)]GlcNAc
# Procedure, shortened: as §1
# [30] = target: Neu5Ac(a2-3)Gal(b1-4)[Fuc(a1-3)]GlcNAc(b1-3)Gal(b1-4)GlcNAc
# Procedure, shortened: as §1
# [31] = target: Neu5Ac(a2-6)Gal(b1-3)GlcNAc(b1-3)[Gal(b1-4)GlcNAc(b1-6)]Gal(b1-4)Glc
# Procedure, shortened: as §1
# [32] = target: Neu5Ac(a2-6)Gal(b1-4)GlcNAc(b1-2)Man(a1-3)[GlcNAc(b1-2)Man(a1-6)]Man(b1-4)GlcNAc(b1-4)GlcNAc
# Procedure, shortened: as §1
# [33] = target: Neu5Ac(a2-6)Gal(b1-4)GlcNAc(b1-3)GalNAc
# Procedure, shortened: as §1
# [34] = target: Neu5Ac9Ac(a2-6)Gal(b1-4)GlcNAc
# Procedure, shortened: as §1
# Neu5Gc(a2-3)Gal(b1-4)Glc = target: Neu5Gc(a2-3)Gal(b1-4)Glc
# Procedure, shortened: as §1
# [35] = target: Neu5Gc(a2-3)Gal(b1-4)GlcNAc
# Procedure, shortened: as §1
# [36] = target: Neu5Gc(a2-6)Gal(b1-4)GlcNAc
# Procedure, shortened: as §1
# Neu5Gc(a2-6)GalNAc = target: Neu5Gc(a2-6)GalNAc
# Procedure, shortened: as §1
binder,measurement,setting,value
B1,glycan array binding signal (z-score),[1],2.48
same,glycan array binding signal (z-score),[2],0.041
same,glycan array binding signal (z-score),[3],0.596
same,glycan array binding signal (z-score),[4],-0.032
same,glycan array binding signal (z-score),[5],-0.249
same,glycan array binding signal (z-score),[6],-0.175
same,glycan array binding signal (z-score),[7],0.07
same,glycan array binding signal (z-score),[8],0.365
same,glycan array binding signal (z-score),[9],0.538
same,glycan array binding signal (z-score),Gal(a1-4)Gal(b1-4)GlcNAc,2.24
same,glycan array binding signal (z-score),[10],9.72
same,glycan array binding signal (z-score),[11],2.79
same,glycan array binding signal (z-score),Gal(b1-3)Gal(b1-4)GlcNAc,-0.025
same,glycan array binding signal (z-score),[12],-0.249
same,glycan array binding signal (z-score),[13],0.622
same,glycan array binding signal (z-score),[14],-0.248
same,glycan array binding signal (z-score),[15],-0.26
same,glycan array binding signal (z-score),[16],-0.34
same,glycan array binding signal (z-score),Gal3S(b1-4)Glc,-0.29
same,glycan array binding signal (z-score),[17],6.4
same,glycan array binding signal (z-score),[18],2.68
same,glycan array binding signal (z-score),GlcA(b1-3)GlcNAc,8.78
same,glycan array binding signal (z-score),[19],-0.192
same,glycan array binding signal (z-score),[20],0.469
same,glycan array binding signal (z-score),[21],-0.124
same,glycan array binding signal (z-score),[22],-0.317
same,glycan array binding signal (z-score),[23],-0.217
same,glycan array binding signal (z-score),GlcNAc(b1-3)Gal(b1-4)Glc,-0.297
same,glycan array binding signal (z-score),GlcNAc(b1-3)GalNAc,-0.322
same,glycan array binding signal (z-score),[24],1.05
same,glycan array binding signal (z-score),[25],-0.284
same,glycan array binding signal (z-score),[26],11.2
same,glycan array binding signal (z-score),[27],-0.101
same,glycan array binding signal (z-score),[28],-0.328
same,glycan array binding signal (z-score),[29],0.484
same,glycan array binding signal (z-score),[30],0.368
same,glycan array binding signal (z-score),[31],-0.21
same,glycan array binding signal (z-score),[32],-0.249
same,glycan array binding signal (z-score),[33],0.056
same,glycan array binding signal (z-score),[34],-0.322
same,glycan array binding signal (z-score),Neu5Gc(a2-3)Gal(b1-4)Glc,-0.229
same,glycan array binding signal (z-score),[35],-0.046
same,glycan array binding signal (z-score),[36],-0.292
same,glycan array binding signal (z-score),Neu5Gc(a2-6)GalNAc,-0.29
